Assay results reported in PubChem BioAssay (NCATS).
Inconclusive results are not listed. Activity calls are given as the source filed them. The call rests on the fitted dose curve; in most records, active means well fitted curve in the direction sought with a large enough effect; inconclusive means small, poorly fitted or top-dose-only effect, or another doubt; inactive means no such curve, though single readings can be large; an effect the other way counts as inactive or inconclusive.

Assays:
[1] = tested on: Nanoluciferase (engineered Oplophorus gracilirostris luciferase); test: Primary Nanoluciferase (NLuc) qHTS assay for identification of artifact compounds. (AID 1845222); conditions: NLuc-conditioned medium, Nano-Glo luminescence, 5 min; series mostly up to 54.1 µM;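 further: NLuc secreted into diluted conditioned medium of S16 cells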
Excerpt: PI: Alexander Tropsha Ph.D.
UNC Eshelman School of Pharmacy
University of North Carolina, Chapel Hill, North Carolina
Hits from high-throughput screening (HTS) of chemical libraries are often false positives due to their interference with the assay detection technology. In response to this problem, we generated the largest publicly available library of chemical liabilities and developed a free webtool to predict HTS artifacts, both of which are described herein. More specifically, we generated, curated, and integrated HTS datasets for thiol reactivity, redox activity, and luciferase (firefly and nano) activity. Using these curated datasets, we developed and validated several Quantitative Structure-Interference Relationship (QSIR) models to predict nuisance behavior. […] These models were employed for virtual profiling of the National Center for Advancing Translational Science's (NCATS) in-house library, and 256 compounds for each assay were selected for the experimental validation of nuisance behavior. The BA for these external predictions ranged from 58 to 78% for compounds within the applicability domains of the models. […] The models developed in this study, along with aggregation models previously developed by our group (SCAM Detective) were implemented in "Liability Predictor," an online tool which may be used as part of chemical library design or for triaging HTS hits. Both the models and the curated datasets are publicly available at https://liability.mml.unc.edu/.
SEQUENCE No. (e.g., 1, 2, 3, etc.); […] (e.g., Cells, Incubation, Reagent, etc.); VALUE; DESCRIPTION.
1; Reagent; 2 uL; Nanoluciferase media.
2; Compounds and control; 16 nL; Kalypsis pin tool (Wako USA) equipped with a 1536-well pin head.
4; Reagent; 2 uL; Luciferase enzyme.
6; Detection; Luminescence, ViewLux microplate reader.
NOTES (numbers refer to Sequence numbers above)
1. Medium was collected from the culture flasks of NLuc-expressing S16 cells (80% confluent) prior to cell plating, filtered through a 0.22um filter, and frozen at -20C prior to use. Media was diluted (1:55) and 2 uL was dispensed into all wells of a 1536-well assay plate (solid-bottom white plate; Greiner Bio One, Monroe, NC).
2. A Wako Pin-tool (Wako Automation, Richmond, VA) was used to transfer 16 nL of compounds (consisting of 7-plates in qHTS format, final concentration range 18.3 nM to 114 uM) or control Cilnidipine (final concentration range 623 nM to 80 uM).
3. 15 min. incubation at room temperature protected from light.
4. 2 uL of NLuc substrate (1:100 in Nano-Glo luciferase buffer; Nano-Glo luminescence assay, Promega, Madison, WI) was dispensed for a final assay volume of 4 uL.
5. Plates were centrifuged (121xg, 15 seconds) and incubated for 5 minutes.
6. Samples were read for luminescence on a ViewLux CCD imager (PerkinElmer). Data were normalized to no-enzyme (0% activity) and no-inhibitor (DMSO; 100%) controls and the resulting percent inhibition data were fitted to a 4-parameter Hill equation using NCATS in-house software.

[2] = Primary redox qHTS assay for identification of artifact compounds. (AID 1845223); conditions: Amplex Red/HRP redox cycling with DTT, fluorescence; series mostly up to 53.8 µM
In short: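 Amplex Red (25 uM) and HRP (250 mU/mL) in HBSS, with compounds for 15 min, then 250 uM DTT for 30 min, room temperature, dark. Fluorescence 525/598 nm read; normalized to DMSO and 10 uM DA3003; Hill fit.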

[3] = Quantitative High-Throughput drug screen in 47 multiple myeloma cell lines against the NCATS MIPE library collection: FR4_PLB cell viability assay (AID 1918924; further: nearly all actives have a fitted effect of over 35% in size; further: potency means the concentration at half of the fitted maximal effect); conditions: FR4_PLB myeloma cells viability, CellTiter-Glo ATP, 48 h; series mostly up to 45.8 µM
In short: (§1)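 Luminescent ATP measurement with CellTiter-Glo gives viability, scaled between DMSO-only wells (100%) and media-only wells (0%). Cells, 500 per well, faced library compounds for 48 hours at 37C.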

[4] = Quantitative High-Throughput drug screen in 47 multiple myeloma cell lines against the NCATS MIPE library collection: EJM_DSMZ cell viability assay (AID 1918926; further: nearly all actives have a fitted effect of over 30% in size); conditions: EJM myeloma cell viability, CellTiter-Glo ATP, 48 h; series mostly up to 45.8 µM
In short: (§2)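 Relative luminescence from CellTiter-Glo served as the viability signal, referenced to DMSO-treated (100%) and cell-free medium (0%) controls. Treatment lasted 48 hours at 37C with 500 cells per well.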

[5] = Quantitative High-Throughput drug screen in 47 multiple myeloma cell lines against the NCATS MIPE library collection: Karpas620_DSMZ cell viability assay (AID 1918959); conditions: Karpas620 myeloma viability, CellTiter-Glo ATP luminescence, 48 h; series mostly up to 45.8 µM; further: nearly all actives have a fitted effect of over 30% in size; further: potency means the concentration at half of the fitted maximal effect
In short: as §1

[6] = Quantitative High-Throughput drug screen in 47 multiple myeloma cell lines against the NCATS MIPE library collection: KMM1_JCRB cell viability assay (AID 1918960); conditions: KMM1 myeloma viability, CellTiter-Glo ATP luminescence, 48 h; series mostly up to 45.8 µM; further: nearly all actives have a fitted effect of over 30% in size
In short: (§3)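 Luminescence from CellTiter-Glo, taken after 5 min at room temperature, reports cellular ATP as viability. Cells (500 per well) had been treated 48 h at 37 °C with MIPE 4.0 compounds, scaled between DMSO and medium-only controls.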

[7] = Quantitative High-Throughput drug screen in 47 multiple myeloma cell lines against the NCATS MIPE library collection: Delta47_JCRB cell viability assay (AID 1918925; further: nearly all actives have a fitted effect of over 45% in size; further: potency means the concentration at half of the fitted maximal effect); conditions: Delta47 myeloma viability, CellTiter-Glo ATP, 48 h; series mostly up to 45.8 µM
In short: as §2

[8] = Quantitative High-Throughput drug screen in 47 multiple myeloma cell lines against the NCATS MIPE library collection: ARP1_JJKsccF8 cell viability assay (AID 1918928; further: nearly all actives have a fitted effect of over 40% in size; further: potency means the concentration at half of the fitted maximal effect); conditions: ARP1 myeloma cells viability, CellTiter-Glo ATP, 48 h; series mostly up to 45.8 µM
In short: as §3

[9] = Quantitative High-Throughput drug screen in 47 multiple myeloma cell lines against the NCATS MIPE library collection: ARD_JJKsccE7 cell viability assay (AID 1918929; further: potency means the concentration at half of the fitted maximal effect); conditions: ARD myeloma cell line viability, CellTiter-Glo, 48 h; series mostly up to 45.8 µM
In short: as §2

[10] = Quantitative High-Throughput drug screen in 47 multiple myeloma cell lines against the NCATS MIPE library collection: AMO1_DSMZ cell viability assay (AID 1918927; further: nearly all actives have a fitted effect of over 30% in size); conditions: AMO1 myeloma cells viability, CellTiter-Glo ATP luminescence, 48 h; series mostly up to 45.8 µM
In short: as §2

Measured: Potency

Clc1ccc2c(c1)C(N1CCNCC1)=Nc1ccccc1O2
inactive: [1] | [2] | [3] | [4] | [5] | [6]

CN(CCOc1ccc(NS(C)(=O)=O)cc1)CCc1ccc(NS(C)(=O)=O)cc1
inactive: [3] | [7] | [4] | [8] | [9] | [6]

COc1ccccc1N1CCN(CC(O)COc2cccc3ccccc23)CC1 (centres undefined)
active: [8] 9.35 µM
not listed: [1] | [2] | [9]
inactive: all other assays above

O=C1Cc2cc(CCN3CCN(c4nsc5ccccc45)CC3)c(Cl)cc2N1
active: [7] 23.5 µM | [5] 8.33 µM
inactive: [1] | [2]

CC1COc2c(N3CCN(C)CC3)c(F)cc3c(=O)c(C(=O)O)cn1c23 (centres undefined)
inactive: [3] | [7] | [4] | [8] | [9] | [5]

CCC1(c2ccccc2)C(=O)NCNC1=O
active: [7] 2.96 µM | [9] 14.8 µM
inactive: [3] | [4] | [8] | [5]

Cc1cc(C(C)(C)C)c(O)c(C)c1CC1=NCCN1
not listed: [5] | [10]
inactive: all other assays above

Cn1c(=O)c2[nH]cnc2n(C)c1=O
inactive: [3] | [7] | [4] | [10] | [8] | [6]

O=C(C1CCCCC1)N1CC(=O)N2CCc3ccccc3C2C1 (centres undefined)
not listed: [1] | [2]
inactive: all other assays above

C[C@H]1c2cccc(O)c2C(O)=C2C(=O)[C@]3(O)C(O)=C(C(N)=O)C(=O)[C@@H](N(C)C)[C@@H]3[C@@H](O)[C@@H]21
active: [3] 26.4 µM | [7] 23.5 µM
